Measurements from PubChem BioAssay AID504332 (National Center for Advancing Translational Sciences (NCATS), 2011).
Hit rate of the full screen: of about 350,000 compounds, about 31,000 (8.9%) were called active. Roughly 15% stayed inconclusive and do not appear here. Many of the other results were omitted from the sample, so actives are more common in it than they were. Values without a mark were called inactive. Calls come from the whole dose curve; as a rule, active = well fitted inhibition curve with a large enough effect; inconclusive = small, poorly fitted or top-dose-only effect; inactive = no such curve, though single readings can be large or run the other way.

Target: Histone-lysine N-methyltransferase EHMT2 (Homo sapiens) (UniProt Q96KQ7)
Test: qHTS Assay for Inhibitors of Histone Lysine Methyltransferase G9a; note: nearly all actives have a fitted effect of over 75% in size
Conditions: G9a H3K9 monomethylation, AlphaScreen, 2 h; series mostly up to 59 µM; activity, negative = inhibition: at the top concentration
Procedure, shortened: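 AlphaScreen read-out: biotin-H3K9 peptide (500 nM) methylation by 20 nM enzyme with 20 uM SAM, 2 h at room temperature after 15 min compound preincubation; anti-monomethyl H3K9 antibody plus donor/acceptor beads, 10 min dark.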
% is set by controls: 0 for no effect and ±100 for the full control effect; potency is the fitted concentration of half-maximal effect.

Histone-lysine N-methyltransferase EHMT2 (Homo sapiens), sequence (Q96KQ7 913-1193 limits assumed): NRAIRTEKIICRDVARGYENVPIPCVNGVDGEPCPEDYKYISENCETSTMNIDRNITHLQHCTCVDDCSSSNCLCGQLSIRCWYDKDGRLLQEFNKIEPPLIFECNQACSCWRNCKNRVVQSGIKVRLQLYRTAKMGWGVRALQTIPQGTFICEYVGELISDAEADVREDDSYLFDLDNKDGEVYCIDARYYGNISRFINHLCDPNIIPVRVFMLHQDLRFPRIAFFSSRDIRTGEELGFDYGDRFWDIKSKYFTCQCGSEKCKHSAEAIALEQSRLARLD

| Compound | activity, negative = inhibition | Potency |
| --- | --- | --- |
| CC(C)N(C(=O)CN1CCN(S(=O)(=O)c2ccc(Br)s2)CC1)C(C)C | 17.1% [at 2.33 µM] | – |
| S=c1[nH]nc(-c2ccccc2)n1/N=C/c1c[nH]c2ccccc12 | – | 1.58 µM (active) |
| O=C(O)CCC(=O)NCc1ccc2[nH]c3c(c2c1)CCCC3 | – | 50.1 µM (active) |
| CCCn1c(=O)c(C(=O)Nc2cc(C)ccn2)c(O)c2ccccc21 | -5.46% [at 0.501 µM] (inactive) | – |
| COc1cn(CC(=O)Nc2cccc(C)c2C)c(CN2CCCCC2)cc1=O | 4.69% (inactive) | – |
| O=S(=O)(NCCCN1CCOCC1)c1ccc(F)c(Cl)c1 | 27% [at 12.7 µM] (inactive) | – |
| COc1ccc(-n2c(SCC(=O)Nc3ccc(Cl)c(C)c3)nc3n[nH]c(C)c3c2=N)cc1 | 8.7% (inactive) | – |
| Cc1cccc(Cn2c(SCc3ccc(C(=O)N4CCC(C)CC4)cc3)nc3ccncc32)c1 | 5.78% (inactive) | – |
| CCCCOc1ccc(C(=O)Nc2cccc(-c3nc4ccccc4o3)c2C)cc1 | -21% (inactive) | – |
| Cc1sc2ncnc(N3CCC(C(=O)NNC(=O)c4ccc(F)cc4)CC3)c2c1C | -33.1% (inactive) | – |
| CCc1nnc(NC(=O)Cc2cccs2)s1 | 5.33% [at 102 µM] (inactive) | – |
| Cn1nnnc1SCc1cc(=O)[nH]c2ccccc12 | 13.3% (inactive) | – |
| C[n+]1ccccc1C1CCCC/C1=N\Nc1ccc([N+](=O)[O-])cc1[N+](=O)[O-] (stereo not given) | – | 2 µM (active) |
| O=C1[C@@H]2C(Cc3ccc(O)cc3)NC3(C(=O)Nc4ccc(F)cc43)[C@@H]2C(=O)N1c1ccc(F)cc1 (stereo not given in full) | -37.6% [at 12.7 µM] (inactive) | – |
| O=[N+]([O-])c1c(NCCO)cc(Sc2nc3ccccc3s2)c2nonc12 | – | 3.55 µM (active) |
| COc1ccc(-c2c(C)nn3c(N4CCC(C(=O)NCCC(C)C)CC4)cc(C)nc23)cc1OC | 5.73% (inactive) | – |
| COc1cccc(OCCCN2CCCCCC2)c1 | – | 11.2 µM (active) |
| CCC(C)Nc1oc(-c2ccc(COc3ccc(Cl)cc3)o2)nc1C#N (stereo not given) | -37.3% (inactive) | – |
| CCOC(=O)C(C)n1cnc2sc(C)c(C)c2c1=O (stereo not given) | -9.24% (inactive) | – |
| CCCC(=O)Nc1cc2nn(-c3ccccc3)nc2cc1C | 6.98% (inactive) | – |
| CCC(C)c1ccc(NC(=S)N2CCCC2)cc1 (stereo not given) | 6.13% [at 102 µM] | – |
| COc1ccccc1-c1cc(C(=O)N2CCCCC2)no1 | 9.56% [at 102 µM] (inactive) | – |
| COc1ccc(-c2nc3ccc(C(=O)NCc4ccc(C)cc4)cc3nc2-c2ccc(OC)cc2)cc1 | 23.6% (inactive) | – |
| CC(=O)c1c(C)[nH]c(C(=O)CN2C(=O)NC(C)(C)C2=O)c1C | 3.15% [at 0.501 µM] (inactive) | – |
| Nc1nc(SCC(=O)Nc2ccc(Cl)c([N+](=O)[O-])c2)n[nH]1 | -3.46% [at 12.7 µM] (inactive) | – |

| Compound | activity, negative = inhibition | Potency |
| --- | --- | --- |
| Cc1cc(NC(=O)COc2ccc([N+](=O)[O-])cc2)no1 | -2.93% [at 12.7 µM] (inactive) | – |
| COc1ccc(N(C(=O)c2cccnc2)S(=O)(=O)c2ccc3c(c2)n(C)c(=O)n3C)cc1 | -0.924% [at 12.7 µM] | – |
| COc1ccc(Cc2nc3ccc(C(=O)NCC4CCOCC4)cc3o2)cc1OC | 31.4% [at 102 µM] | – |
| O=C(NNC(=O)C1CCCC1)c1ccc(F)cc1 | 20.9% [at 102 µM] (inactive) | – |
| c1csc(-c2cn3c(n2)SCC3)c1 | – | 17.8 µM (active) |
| COc1ccccc1C(CNC(=O)c1cccc(NS(=O)(=O)c2ccc(Br)cc2)c1)N(C)C (stereo not given) | -36.2% [at 102 µM] (inactive) | – |
| Cc1cccc(N2CC(C(=O)Nc3ccccc3N3CCCC3)CC2=O)c1C (stereo not given) | – | 70.8 µM (active) |
| COc1ccccc1CNc1nc(-c2c(C)noc2C)nc2ccccc12 | -6.92% [at 0.501 µM] (inactive) | – |
| Cc1ccc2nc(SCC(=O)N3CC(C)OC(C)C3)nc(=O)n2c1 (stereo not given) | -2.71% [at 102 µM] | – |
| Cc1cccc(NC(=O)CSc2nc3c(oc4ccccc43)c(=O)n2-c2ccc(F)cc2)c1 | 4.81% (inactive) | – |
| CCN(CC)S(=O)(=O)c1ccc2c(c1)N(CC(=O)NCC(C)c1ccccc1)C(=O)CO2 (stereo not given) | -7.99% (inactive) | – |
| Oc1c(CN2CCCC2)cc(COCc2ccccc2)c2cccnc12 | -18% [at 12.7 µM] (inactive) | – |
| COc1ccccc1-c1nnc(NC(=O)c2cccc(N3C(=O)CCC3=O)c2)o1 | – | 1.41 µM (active) |
| CCOc1ccc(CN2CCN(Cc3ccon3)CC2CCO)cc1 (stereo not given) | -37.7% [at 102 µM] (inactive) | – |
| CCOc1ccccc1-c1nc(CN2CCC(C(=O)N3CCOCC3)CC2)c(C)o1 | – | 89.1 µM (active) |
| Cc1cn(C)c(CC(=O)NCc2ccc(Cl)cc2)c1C(=O)O | 5.99% (inactive) | – |
| CCN(CC)CCn1cnc2c1c(=O)[nH]c(=O)n2Cc1ccccc1 | 20.1% [at 2.33 µM] | – |
| Cc1ccc(NC(=O)c2cc(S(=O)(=O)NCCC3=CCCCC3)ccc2F)cc1C | 11.5% (inactive) | – |
| O=C(N/N=C/c1ccc(O)c2ccccc12)c1cccnc1 | 17.3% [at 102 µM] (inactive) | – |
| Cc1ccc2nc(N3C(=O)C(O)=C(C(=O)c4ccco4)C3c3cccc(O)c3)sc2c1 (stereo not given) | – | 31.6 µM (active) |
| COc1ccccc1-c1nc(C#N)c(N2CCC(C(N)=O)CC2)o1 | -5.97% [at 102 µM] (inactive) | – |
| C/C(=N\NC(=O)CC(C)C)c1c(C(F)(F)F)[nH]n(-c2nc3ccccc3s2)c1=O | -30.7% [at 102 µM] | – |
| COc1ccc(OC)c(/C=C/C(=O)c2ccc3c(c2)OCO3)c1 | 13.7% [at 12.7 µM] | – |
| O=C(NCCCO)C(=O)Nc1c2c(nn1-c1ccc(F)cc1)CSC2 | – | 11.2 µM (active) |
| Oc1c(C(c2ccccn2)N2CCOCC2)ccc2cccnc12 (stereo not given) | – | 8.91 µM (active) |
